Structures are written as SMILES. This is part of a sample that, as a whole, favours compounds with a hit. Of some 79,000 tested, about 15% had one in any assay. A number with no mark means an inactive call. Cut-off read from the data, not from the text of the source: active = growth inhibition above about 70%; inactive = the rest.

The nature of the experiment: NCI Yeast Anticancer Drug Screen. Data for the sgs1 mgt1 strain (AID 161).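 Note: 0% = growth of cultures given vehicle only.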 The conditions noted are these: S. cerevisiae sgs1 mgt1 strain, at 50.0 µM, active compounds read high. In a few lines: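 Growth of a repair-deficient yeast mutant was monitored after compound treatment and expressed as inhibition relative to vehicle-treated cultures.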
With `CC(C)=Cc1ccccc1C1(C)C(c2ccccc2)=C1c1ccccc1`, the growth inhibition is -9.25%.
Next, `CC(=O)CCC(=O)c1ccoc1`: 4.4%.
Consider `O=P(O)(O)c1ccccc1Oc1ccccc1`, for which the growth inhibition is 26.3%.
Next, `CCN(CC)N=Nc1ccc(S(N)(=O)=O)cc1`: 16.1%; `CCCOc1ccc(C(=O)O)cc1`: 6.3%.
Next, `Cc1ccc(C(=S)NC(=O)Nc2ccccc2)cc1`: -17.8%; `NCCCNCCCCNC(=O)C(O)NC(=O)CCCCCCN=C(N)N` (centres undefined): -2.05%; `NC(Cc1cccnn1)C(=O)O` (centres undefined): -29.2%.
Next, `OCC1CC=CCC1` (centres undefined): -4.35%; `COc1ccc(/C=C2\CCC(CCN(C)C)(C3=CCCC3)C2=O)cc1` (centres undefined): 15%.
Regarding `COC1OCCCO1`, the growth inhibition is -6.45%.
Next, `CSc1ncc(Br)c(Sc2nccn2C)n1`: 14.3%; `CCC1CN2CCc3cc(OC)c(OC)cc3C2CC1CC1c2cc(OC)c(OC)cc2CCN1C(=O)C1CCCN1` (centres undefined): 12.1%; `Clc1ccc(C2SCCS2)c(Cl)c1`: 59.1%.
Turning to `CC(=O)CC(=O)NN(C)C`, the growth inhibition is -28.9%.
Next, `CC1CCC2(CC1)NN=c1s/c(=C\c3ccc(O)cc3)c(=O)n1N2` (centres undefined): -21.9%; `COC(=O)/C=C/CCCC1CCCCC1`: 4.9%.
Next, `CCOC(=O)C1=C(C(=O)c2ccccc2)C(c2ccc([N+](=O)[O-])cc2)C(C(=O)c2ccccc2)=C(C(=O)OCC)N1`: -4%; `CCCCCCCCCCCCCCCCOP(=O)(O)OP(=O)(O)OCC1OC(n2ccc(N)nc2=O)CC1O` (centres undefined): 8.7%.

These data come from PubChem BioAssay (NCI).
